The source made the active and inactive calls.
Key:
Albumin (Bos taurus) = Albumin (Bos taurus) (UniProt P02769); assay: bovine serum albumin binders on microarray, profiling panel, artefact control for SMM control protein annotation, biochemical, small-molecule microarray, Alexa647 label, 635/667 nm fluorescence (AID 1118); conditions: BSA-A647 binding, fluorescence 635 nm, higher = more signal;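 also: score merges 667 nm emission intensity and signal-to-noise per printed compound spot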
[1] = small-molecule microarray binders of probe aXIP, primary screen, biochemical, NeuroSMM set, 635/667 nm fluorescence (AID 1119); conditions: higher = more signal, called active from +8 up or from −8 down;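 also: probe is the protein aXip251-270 applied at 1 µg/mL to compound-printed slides; binding of probe to printed compounds measured as 667 nm fluorescence plus signal to noise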
[2] = small-molecule binders of probe aNOTCH3, primary screen, biochemical, small-molecule microarray, 635/667 nm fluorescence (AID 1120); conditions: higher = more signal;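 also: probe is a biotin-tagged antibody raised against NOTCH3 rather than NOTCH3 protein; score merges spot fluorescence near 667 nm with spot signal to noise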
[3] = small-molecule binders of probe aNOTCH2, primary screen, biochemical, small-molecule microarray, 635/667 nm fluorescence (AID 1121); conditions: higher = more signal;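 also: score merges feature fluorescence read at 667 nm with its signal to noise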
[4] = biological target: Carbonic anhydrase 2 (Homo sapiens) (UniProt P00918); assay: CAII small-molecule binders, profiling panel, biochemical, small-molecule microarray, Alexa647-labelled CAII (AID 1122); conditions: CAII-A647 binding fluorescence, higher = more signal
[5] = COS7 lysate on small-molecule microarray, probe aHis, 635 nm (AID 1123); conditions: COS7 cell lysate, fluorescence, higher = more signal;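 also: z-score combines 667nm fluorescence intensity with signal-to-noise per printed compound spot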
[6] = compound binding in COS7 lysate, probe aLAP1, primary screen, cell lysate, small-molecule microarray (AID 1124); conditions: probe aLAP1, fluorescence, higher = more signal;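 also: lysate comes from COS7 cells expressing LAP1 and is applied at 0.3 µg/mL; score merges spot fluorescence near 667 nm with signal-to-noise over triplicate slides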
Sam68 (KHDRBS1) = assay: Sam68 small-molecule binders, primary screen, biochemical, small-molecule microarray, 635 nm fluorescence (AID 1125); conditions: small-molecule microarray binding, higher = more signal;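 also: score merges 667 nm channel intensity with signal to noise over triplicate slides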
[7] = test system: Chordin-like protein 2 (CHRDL2); assay: CHRDL2 small-molecule binders, primary screen, biochemical, small-molecule microarray, 635 nm fluorescence (AID 1126); conditions: small-molecule microarray binding, fluorescence 635 nm; higher = more signal;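 also: printed compound slides probed with Chrdl2 protein at 4 µg/mL for 1 h at 4 C; score merges 667 nm emission intensity with signal to noise over three replicate slides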
[8] = biological target: Concanavalin-A (Canavalia ensiformis) (UniProt P02866); assay: ConA small-molecule binders, primary screen, artefact control for SMM control protein annotation, biochemical, small-molecule microarray, Alexa647 label, 635 nm (AID 1127); conditions: ConA-A647 binding fluorescence, higher = more signal;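 also: z combines 667 nm emission intensity with signal-to-noise across three replicate slides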
[9] = anti-His antibody binders, primary screen, artefact control for SMM control protein annotation, biochemical, small-molecule microarray, 635 nm fluorescence (AID 1128); conditions: anti-His Alexa647 antibody binding, higher = more signal;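 also: score merges feature fluorescence with signal-to-noise for each printed compound spot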
[10] = test system: Human papillomavirus type 1a E7 protein (residues 1-88); assay: HPV1a E7 small-molecule binders, primary screen, biochemical, small-molecule microarray, residues 1-88, 635 nm (AID 1129); conditions: small-molecule microarray binding, fluorescence 635 nm; higher = more signal
[11] = biological target: Focal adhesion kinase 1 (Homo sapiens) (UniProt Q05397); assay: small-molecule microarray binders of FAK, primary screen, biochemical, 635/667 nm fluorescence, BSA, DTT (AID 1130); conditions: PTK2 binding, 635 nm fluorescence, higher = more signal;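 also: composite of spot emission at 667 nm and signal to noise over triplicate slides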
[12] = test system: Fibrinogen (Alexa647-labelled); assay: fibrinogen binders on compound microarrays, profiling panel, artefact control for SMM control-protein annotation, biochemical, small-molecule microarray, 635/667 nm fluorescence (AID 1131); conditions: fibrinogen-A647 binding fluorescence, higher = more signal;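 also: z-score merges 667 nm fluorescence with per-spot signal-to-noise over triplicate slides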
[13] = biological target: Follistatin (Homo sapiens) (UniProt P19883); assay: follistatin binders on small-molecule microarrays, primary screen, biochemical, small-molecule microarray, 635/667 nm fluorescence (AID 1132); conditions: FST binding, 635 nm fluorescence, higher = more signal
[14] = biological target: Fibroblast growth factor 2 (Homo sapiens) (UniProt P09038); assay: FGF2 binders on small-molecule microarrays, primary screen, biochemical, small-molecule microarray, 635/667 nm fluorescence (AID 1133); conditions: small-molecule microarray binding, FGF2, fluorescence 635/667; higher = more signal
[15] = mitochondrial membrane potential change in A549 cells, profiling panel, cell-based, JC-1 fluorescence, basal, 24 h, 100 nL (AID 1138); conditions: higher = more signal;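 also: A549 lung adenocarcinoma cells under basal conditions with no added stimulus; test concentration not given here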
Lefty1 = Lefty1 binders on small-molecule microarrays, primary screen, biochemical, small-molecule microarray, 635/667 nm fluorescence (AID 1139); conditions: small-molecule microarray binding, fluorescence 635/667; higher = more signal
[16] = test system: wheat germ agglutinin (Triticum aestivum), Alexa647-labelled; assay: wheat germ agglutinin binders on compound microarrays, profiling panel, artefact control for SMM control-protein annotation, biochemical, small-molecule microarray, 635/667 nm fluorescence (AID 1140); conditions: WGA-A647 binding, 635 nm fluorescence, higher = more signal;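 also: score merges 667 nm feature emission with signal to noise over triplicate slides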
[17] = biological target: Luciferin 4-monooxygenase (Photinus pyralis) (UniProt P08659); assay: firefly luciferase enzyme inhibitors, primary screen, biochemical, luminescence, purified enzyme, 2006 set (AID 1141); conditions: SteadyGlo luminescence, 30 min, higher = more signal, called active from +8 up or from −8 down;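 also: cell-free assay with purified firefly luciferase at 100 ng per well in PBS; test concentration not given here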
Luciferin 4-monooxygenase (Photinus pyralis), sequence (P08659 whole entry, looked up): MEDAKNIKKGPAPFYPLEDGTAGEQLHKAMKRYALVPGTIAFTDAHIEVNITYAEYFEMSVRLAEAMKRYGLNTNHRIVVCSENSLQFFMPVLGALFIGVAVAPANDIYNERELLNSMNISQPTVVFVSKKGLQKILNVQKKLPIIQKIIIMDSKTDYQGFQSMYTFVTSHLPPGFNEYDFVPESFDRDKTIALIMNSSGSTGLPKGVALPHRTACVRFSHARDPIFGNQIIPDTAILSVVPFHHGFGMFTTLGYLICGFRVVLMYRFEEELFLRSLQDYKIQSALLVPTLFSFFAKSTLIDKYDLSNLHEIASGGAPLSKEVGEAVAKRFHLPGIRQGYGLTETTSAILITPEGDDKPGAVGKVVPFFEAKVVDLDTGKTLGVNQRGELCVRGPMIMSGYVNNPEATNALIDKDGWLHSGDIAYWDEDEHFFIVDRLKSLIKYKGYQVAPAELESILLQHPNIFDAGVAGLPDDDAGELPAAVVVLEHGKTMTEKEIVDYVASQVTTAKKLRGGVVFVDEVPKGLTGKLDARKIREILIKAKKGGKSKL

Follistatin (Homo sapiens), sequence (P19883 whole entry, looked up): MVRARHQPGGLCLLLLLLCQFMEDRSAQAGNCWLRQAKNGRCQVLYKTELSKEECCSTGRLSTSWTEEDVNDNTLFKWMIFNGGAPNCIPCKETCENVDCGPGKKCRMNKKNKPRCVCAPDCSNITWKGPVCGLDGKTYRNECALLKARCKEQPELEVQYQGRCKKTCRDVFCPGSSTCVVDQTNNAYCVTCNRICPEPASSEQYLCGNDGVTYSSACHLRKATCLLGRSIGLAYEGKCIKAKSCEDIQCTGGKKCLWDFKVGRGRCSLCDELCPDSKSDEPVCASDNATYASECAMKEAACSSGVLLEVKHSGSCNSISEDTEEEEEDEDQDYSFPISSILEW
Albumin (Bos taurus), sequence (P02769 whole entry, looked up): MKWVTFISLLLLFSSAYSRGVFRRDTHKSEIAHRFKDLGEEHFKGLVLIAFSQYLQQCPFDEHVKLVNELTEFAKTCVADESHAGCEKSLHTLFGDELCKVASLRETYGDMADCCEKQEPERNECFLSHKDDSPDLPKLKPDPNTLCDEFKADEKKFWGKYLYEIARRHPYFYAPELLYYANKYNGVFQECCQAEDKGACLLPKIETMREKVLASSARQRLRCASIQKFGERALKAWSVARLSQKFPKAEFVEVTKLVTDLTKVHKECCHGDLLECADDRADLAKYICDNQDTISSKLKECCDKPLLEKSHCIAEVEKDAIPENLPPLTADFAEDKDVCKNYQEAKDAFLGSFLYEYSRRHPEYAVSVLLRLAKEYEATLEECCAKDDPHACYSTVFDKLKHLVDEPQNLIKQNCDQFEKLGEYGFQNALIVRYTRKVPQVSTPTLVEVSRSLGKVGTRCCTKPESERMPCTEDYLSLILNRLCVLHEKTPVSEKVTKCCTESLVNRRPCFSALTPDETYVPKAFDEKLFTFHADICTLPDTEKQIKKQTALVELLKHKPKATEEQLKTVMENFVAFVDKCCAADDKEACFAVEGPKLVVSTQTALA
Fibroblast growth factor 2 (Homo sapiens), sequence (P09038 whole entry, looked up): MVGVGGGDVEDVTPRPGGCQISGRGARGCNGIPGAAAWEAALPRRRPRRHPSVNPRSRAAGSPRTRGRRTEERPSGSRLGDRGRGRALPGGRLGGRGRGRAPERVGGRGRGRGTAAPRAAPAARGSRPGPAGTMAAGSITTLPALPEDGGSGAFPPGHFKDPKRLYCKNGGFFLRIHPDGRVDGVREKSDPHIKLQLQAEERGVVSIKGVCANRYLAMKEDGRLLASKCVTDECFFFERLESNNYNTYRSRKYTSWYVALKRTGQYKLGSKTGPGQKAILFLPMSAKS
Focal adhesion kinase 1 (Homo sapiens), sequence (Q05397 whole entry, looked up): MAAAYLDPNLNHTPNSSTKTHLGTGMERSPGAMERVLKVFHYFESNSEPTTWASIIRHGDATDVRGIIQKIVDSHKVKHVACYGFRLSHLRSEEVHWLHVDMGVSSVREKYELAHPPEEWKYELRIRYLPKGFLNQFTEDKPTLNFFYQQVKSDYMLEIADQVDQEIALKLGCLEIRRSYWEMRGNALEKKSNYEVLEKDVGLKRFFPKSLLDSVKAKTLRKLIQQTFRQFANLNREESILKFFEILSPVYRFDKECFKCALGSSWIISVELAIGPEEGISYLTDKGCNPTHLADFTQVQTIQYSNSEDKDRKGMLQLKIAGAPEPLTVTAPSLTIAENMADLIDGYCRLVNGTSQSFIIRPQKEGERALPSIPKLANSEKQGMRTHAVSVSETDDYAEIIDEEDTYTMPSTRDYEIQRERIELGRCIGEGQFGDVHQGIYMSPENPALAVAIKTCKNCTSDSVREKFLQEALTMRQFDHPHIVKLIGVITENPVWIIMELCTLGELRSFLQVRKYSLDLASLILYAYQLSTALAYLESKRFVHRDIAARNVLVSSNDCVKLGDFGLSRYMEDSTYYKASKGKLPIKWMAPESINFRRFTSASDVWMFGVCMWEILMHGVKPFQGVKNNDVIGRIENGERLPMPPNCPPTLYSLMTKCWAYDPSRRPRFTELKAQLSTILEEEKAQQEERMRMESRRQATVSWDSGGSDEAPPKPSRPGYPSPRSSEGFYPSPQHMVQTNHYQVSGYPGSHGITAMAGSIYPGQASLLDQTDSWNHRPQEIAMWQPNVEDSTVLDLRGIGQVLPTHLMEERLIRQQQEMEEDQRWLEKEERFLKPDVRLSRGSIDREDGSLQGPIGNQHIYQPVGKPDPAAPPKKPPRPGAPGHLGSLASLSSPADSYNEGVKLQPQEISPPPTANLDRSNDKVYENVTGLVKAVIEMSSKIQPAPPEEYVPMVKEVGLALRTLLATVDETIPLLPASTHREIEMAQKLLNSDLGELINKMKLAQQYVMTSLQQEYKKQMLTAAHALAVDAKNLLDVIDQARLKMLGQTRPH
Concanavalin-A (Canavalia ensiformis), sequence (P02866 whole entry, looked up): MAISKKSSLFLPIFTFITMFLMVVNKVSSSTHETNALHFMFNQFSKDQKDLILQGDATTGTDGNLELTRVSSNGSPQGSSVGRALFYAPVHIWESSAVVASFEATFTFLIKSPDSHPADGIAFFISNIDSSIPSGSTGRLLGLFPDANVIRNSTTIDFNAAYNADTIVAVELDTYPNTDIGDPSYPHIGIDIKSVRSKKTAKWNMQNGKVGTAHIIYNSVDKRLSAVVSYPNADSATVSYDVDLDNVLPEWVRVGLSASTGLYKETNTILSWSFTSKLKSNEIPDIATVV

COc1ccc([Si](C)(C)[C@@H]2[C@@H](CC(=O)N(CCO)Cc3ccccc3)O[C@]3(C(=O)N(Cc4cccc(N5CCCCC5=O)c4)c4ccccc43)[C@H]2C)cc1
composite z-score (Albumin (Bos taurus)): 0.11
composite Z-score [1]: 0.42 (inactive)
composite z-score [2]: -0.22
composite z-score [3]: -0.131
composite z-score [4]: 0.52
composite z-score [5]: 1.86
composite z-score [6]: -0.104
composite z-score (Sam68 (KHDRBS1)): 0.646
composite z-score [7]: 0.905
composite z-score [8]: 1.03
composite z-score [9]: 0.112
composite z-score [10]: 0.869
composite z-score [11]: 0.518
composite z-score [12]: -0.451
composite z-score [13]: 1.15
composite z-score [14]: 0.361
z-score [15]: -0.171
composite z-score (Lefty1): 1.46
composite z-score [16]: 0.349
z-score [17]: 0.151 (inactive)

COc1cc2c(cc1O)C(C1CC1)N(Cc1cccc(OC(F)(F)F)c1)CC2 (stereo not given)
composite z-score (Albumin (Bos taurus)): 0.353
composite Z-score [1]: 0.926 (inactive)
composite z-score [2]: -0.0824
composite z-score [3]: -0.0846
composite z-score [4]: 0.814
composite z-score [5]: 1.06
composite z-score [6]: 0.762
composite z-score (Sam68 (KHDRBS1)): -0.316
composite z-score [7]: 0.13
composite z-score [8]: -0.744
composite z-score [9]: -0.144
composite z-score [10]: -0.922
composite z-score [11]: -0.662
composite z-score [12]: -1.03
composite z-score [13]: 0.167
composite z-score [14]: 0.357
z-score [15]: -1.46
composite z-score (Lefty1): -0.255
composite z-score [16]: -0.181
z-score [17]: 0.187 (inactive)

[N-]=[N+]=NCc1ccccc1[C@@H]1OC(c2ccc(OCCCO)cc2)=N[C@]1(CCS(=O)(=O)c1ccccc1)C(=O)O
composite z-score (Albumin (Bos taurus)): 0.951
composite Z-score [1]: 0.0313 (inactive)
composite z-score [2]: 0.0311
composite z-score [3]: -0.0145
composite z-score [4]: 0.786
composite z-score [5]: 1.6
composite z-score [6]: 0.0649
composite z-score (Sam68 (KHDRBS1)): 0.585
composite z-score [7]: -1.92
composite z-score [8]: 0.448
composite z-score [9]: 0.843
composite z-score [10]: 0.843
composite z-score [11]: 0.809
composite z-score [12]: 0.839
composite z-score [13]: 0.0575
composite z-score [14]: -0.517
z-score [15]: -0.586
composite z-score (Lefty1): 0.381
composite z-score [16]: 1.17
z-score [17]: -5.21 (inactive)

C=C(C(=O)CC[C@H](OC(=O)c1ccccc1-c1ccccc1C(=O)O)c1cccc(OCCO)c1)C(C)C
composite z-score (Albumin (Bos taurus)): 0.688
composite Z-score [1]: -0.302 (inactive)
composite z-score [2]: -0.185
composite z-score [3]: -0.162
composite z-score [4]: 0.696
composite z-score [5]: 0.715
composite z-score [6]: 0.2
composite z-score (Sam68 (KHDRBS1)): -0.192
composite z-score [7]: -0.0748
composite z-score [8]: 0.0561
composite z-score [9]: 0.0001
composite z-score [10]: -0.399
composite z-score [11]: 0.0444
composite z-score [12]: 0.0591
composite z-score [13]: 0.319
composite z-score [14]: 0.85
z-score [15]: -0.697
composite z-score (Lefty1): 0.485
composite z-score [16]: 0.36
z-score [17]: -0.373 (inactive)

O=C(O)[C@@H]1[C@@H]2C(=O)N(c3ccccc3)C(=O)[C@@H]2C[C@@H]1Sc1ccccc1
composite z-score (Albumin (Bos taurus)): -0.037
composite Z-score [1]: 0.0618 (inactive)
composite z-score [2]: -0.0932
composite z-score [3]: -0.0572
composite z-score [4]: 0.526
composite z-score [5]: 0.796
composite z-score [6]: 0.627
composite z-score (Sam68 (KHDRBS1)): -0.983
composite z-score [7]: -1.06
composite z-score [8]: -0.607
composite z-score [9]: -0.102
composite z-score [10]: -0.683
composite z-score [11]: 0.236
composite z-score [12]: -1.02
composite z-score [13]: -1.19
composite z-score [14]: -1.16
z-score [15]: -0.677
composite z-score (Lefty1): -1.07
composite z-score [16]: 0.627
z-score [17]: 1.35 (inactive)

Source: PubChem BioAssay
